# Test results from the supplement of paper PMC12024529.
# Test system: HEK293 WT BDD-FVIII-Gluc
# Experiment: secreted FVIII-Gluc luciferase Z-score vs DMSO control; higher = more FVIII-Gluc secretion
# Conditions: 5 µM
# Description: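 Natural plant-compound library (480 compounds, ST catalogue IDs) screened on HEK293 cells stably expressing WT BDD-FVIII-Gaussia luciferase fusion at 5 µM. Secreted Gluc activity in the medium is given as a Z-score relative to DMSO controls.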
row,Compound,secreted FVIII-Gluc luciferase Z-score
1,CO[C@H]1/C=C/O[C@@]2(C)Oc3c(C)c(O)c4c(O)c(c(C=O)c(O)c4c3C2=O)NC(=O)/C(C)=C\C=C\[C@H](C)[C@H](O)[C@@H](C)[C@@H](O)[C@@H](C)[C@H](OC(C)=O)[C@@H]1C,1.13
2,CC1=CC(=O)C2=C(C)CCC3C(C)C(=O)OC3C12 (configuration not stated),0.0708
3,C=C1CC23C[C@@]1(O)CCC2C12C=CC(O)C(C)(C(=O)O1)C2[C@@H]3C(=O)O (some centres not stated),-0.216
4,CO[C@H]1/C=C/O[C@@]2(C)Oc3c(C)c(O)c4c(O)c(cc(O)c4c3C2=O)NC(=O)/C(C)=C\C=C\[C@H](C)[C@H](O)[C@@H](C)[C@@H](O)[C@@H](C)[C@H](OC(C)=O)[C@@H]1C,-0.224
5,C[C@H]1O[C@@H](O[C@H]2[C@@H](O)C[C@H](O[C@H]3[C@@H](O)C[C@H](O[C@H]4CC[C@@]5(C)[C@H](CC[C@@H]6[C@@H]5CC[C@]5(C)[C@@H](C7=CC(=O)OC7)CC[C@]65O)C4)O[C@@H]3C)O[C@@H]2C)C[C@H](O)[C@@H]1O,-4.57
6,O=c1c(-c2ccc(O)cc2)coc2cc(O)cc(O)c12,-1.4
7,COC(=O)[C@H]1[C@H]2C[C@H]3c4[nH]c5ccccc5c4CCN3C[C@@H]2CC[C@@H]1O,-1.15
8,COc1c2ccoc2nc2c(OC)c(OCC(O)C(C)(C)O)ccc12 (configuration not stated),0.695
9,COc1ccc(-c2coc3cc(O)cc(O)c3c2=O)cc1,0.185
10,CC(=O)Nc1nc2nc[nH]c2c(=O)[nH]1,0.475
11,CNC[C@H](O)c1ccc(O)c(O)c1,0.948
12,COc1c(-c2ccc(O)c(O)c2)oc2cc(O)cc(O)c2c1=O,-0.415
